Here are results for 40 compounds from PubChem BioAssay (NCATS).

SMILES strings stand for the structures. Inconclusive results are not listed. Active and inactive are the calls of the source. The call rests on the fitted dose curve; in most records, active means well fitted curve in the direction sought with a large enough effect; inconclusive means small, poorly fitted or top-dose-only effect, or another doubt; inactive means no such curve, though single readings can be large; an effect the other way counts as inactive or inconclusive.
On the % scale 0 is the no-effect control and ±100 the full control effect.

Chain of Metallo-beta-lactamase type 2 (Klebsiella pneumoniae) (C7C422 whole entry, looked up): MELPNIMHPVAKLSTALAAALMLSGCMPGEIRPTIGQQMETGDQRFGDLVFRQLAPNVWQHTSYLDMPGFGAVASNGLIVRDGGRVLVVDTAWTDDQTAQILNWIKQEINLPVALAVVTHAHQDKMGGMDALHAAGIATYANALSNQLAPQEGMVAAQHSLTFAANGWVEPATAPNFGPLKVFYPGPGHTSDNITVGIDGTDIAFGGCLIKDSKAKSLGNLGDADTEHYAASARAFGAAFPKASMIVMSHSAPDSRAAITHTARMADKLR

In one test the target is Metallo-beta-lactamase type 2 (Klebsiella pneumoniae) (UniProt C7C422). Put plainly: qHTS to identify inhibitors of the New Delhi Metallo-beta-lactamase (NDM): assay validation screen against the NCATS LOPAC Collection (AID 1794843).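 Further: nitrocefin turnover by NDM-1 measured as 485 nm absorbance at plateau.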 The settings on record: NDM-1 enzyme, nitrocefin hydrolysis, absorbance 485 nm; series mostly up to 38.4 µM; activity change, negative = inhibition: at the top concentration. Put shortly:
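NDM-1 at 2 nM final in 50 mM HEPES pH 7.0 with 1 uM ZnSO4 and 0.01% Tween20 was preincubated with library compounds in DMSO. Nitrocefin (50 uM stock) was then added, and absorbance at 485 nm was read at the kinetic plateau.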
Background: Quantitative high-throughput screening tests each substance at several concentrations.
As to `Nc1cc2c(ncn2CCOCP(=O)(O)O)c(=O)[nH]1`, the “activity change, negative = inhibition” value is 1.29% (inactive). Same read-out and setting: in the case of `CP(=O)(O)C1=CCNCC1` it was -1.31% (inactive); in that of `NC(N)=NOCC[C@H](N)C(=O)O`, -3.21% (inactive). With `CC(N)Cc1c[nH]c2ccc(O)cc12` (centres undefined), the “activity change, negative = inhibition” value was -4.1% (inactive). Turning to `C[C@H]1C2Cc3ccc(O)cc3[C@@]1(C)CCN2CC1CC1`, the “activity change, negative = inhibition” value is -0.198% (inactive).

Regarding `Cc1cc([C@@H]2CCCN2C)on1`, the “activity change, negative = inhibition” value was -2.5% (inactive). As for `COc1ccc2c(c1)C13CCCCC1C(C2)N(C)CC3` (centres undefined), the “activity change, negative = inhibition” value was 5.96% (inactive). Regarding `CC(N)[C@H](O)c1ccc(O)c(O)c1` (some centres undefined), the “activity change, negative = inhibition” value is -14.3% (inactive). `C=CCN1CCC23c4c5ccc(O)c4O[C@H]2C(=O)CC[C@@]3(O)C1C5` (some centres undefined): the “activity change, negative = inhibition” value is -2.14% (inactive).

As for `CC(=O)OCC1=C(C(=O)O)N2C(=O)[C@@H](NC(=O)CCC[C@@H](N)C(=O)O)[C@H]2SC1`, the “activity change, negative = inhibition” value is -0.99% (inactive). On to `Nc1ccc(CCN2CCN(c3cccc(C(F)(F)F)c3)CC2)cc1`, for which the “activity change, negative = inhibition” value was 0.354% (inactive). On to `O=[N+]([O-])c1ccc2nc(N3CCNCC3)ccc2c1`, for which the “activity change, negative = inhibition” value was 0.346% (inactive). For `O=C1/C(=C/c2ccccc2)C[C@@]2(O)[C@H]3Cc4ccc(O)c5c4[C@@]2(CCN3CC2CC2)[C@H]1O5`, the “activity change, negative = inhibition” value is 13.1% (inactive).

In the case of `CC12NC(Cc3ccccc31)c1ccccc12` (centres undefined), the “activity change, negative = inhibition” value is 0.411% (inactive).

For another test, the target named is Glutathione peroxidase 1 (Homo sapiens) (UniProt P07203). Briefly: Primary qHTS Assay for Inhibitors of Recombinant Selenoprotein Glutathione Peroxidase 1 (GPX1) (AID 1845191). Further: nearly all actives have a fitted effect of over 65% in size. Further: potency means the concentration at half of the fitted maximal effect. The settings on record: recombinant GPX1, GR-coupled NADPH fluorescence, 15 min; series mostly up to 48.8 µM; activity, negative = inhibition: at the top concentration. Put shortly: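 GR-coupled readout: NADPH consumption tracked by fluorescence, ex 340/em 450 nm, at t=0 and after 15 min at RT. Final mix 10 nM GPX1, 1 mM GSH, 0.5 mM CHP, 0.5 mM NADPH, 100 nM GR, 0.01% BSA, following 30 min enzyme–compound preincubation.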
Chain of Glutathione peroxidase 1 (Homo sapiens) (P07203 whole entry, looked up): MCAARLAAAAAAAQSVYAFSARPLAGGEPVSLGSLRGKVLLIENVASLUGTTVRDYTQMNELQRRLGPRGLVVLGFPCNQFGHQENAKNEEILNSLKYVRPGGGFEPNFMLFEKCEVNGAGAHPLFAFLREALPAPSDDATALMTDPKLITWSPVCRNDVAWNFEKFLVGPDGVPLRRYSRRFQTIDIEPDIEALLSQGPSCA
Regarding `Nc1cc2c(ncn2CCOCP(=O)(O)O)c(=O)[nH]1`, the result was inactive.

Take `CP(=O)(O)C1=CCNCC1`: the outcome was inactive.

`C[C@]12CC[C@@H](O)C[C@H]1CC[C@@H]1[C@@H]2CC[C@]2(C)C(=O)CC[C@@H]12`: the “activity, negative = inhibition” value is -9.72% (inactive). Take `NC(N)=NOCC[C@H](N)C(=O)O`: the outcome was inactive.

As to `C[C@]12CCC(=O)C=C1C=C[C@@H]1[C@@H]2CC[C@@]2(C)[C@H]1CC[C@@]2(O)CCC(=O)O`, the “activity, negative = inhibition” value was -11.2% (inactive). In the case of `CC1CCC(C(C)C)C(OC(=O)c2ccccc2N)C1` (centres undefined), the result was inactive. In the case of `CN1[C@H]2CC[C@@H]1[C@@H](C(=O)O)[C@@H](OC(=O)c1ccccc1)C2`, the “activity, negative = inhibition” value is -12.8% [at 98.3 µM] (inactive). For `OC1(c2ccc(Cl)cc2)c2ccccc2C2=NCCN21` (centres undefined), the result was inactive. As to `CC(N)Cc1c[nH]c2ccc(O)cc12` (centres undefined), the “activity, negative = inhibition” value was -11% (inactive). As to `O=C(O)C(Cl)(Cl)Cl`, the outcome was inactive. As to `Oc1ccc2c3c1O[C@H]1c4oc5ccccc5c4C[C@@]4(O)C(C2)N(CC2CC2)CCC314` (some centres undefined), the outcome was inactive. On to `C[C@H]1C2Cc3ccc(O)cc3[C@@]1(C)CCN2CC1CC1`, for which the “activity, negative = inhibition” value is -6.79% (inactive). Take `CCCCC[C@@H](O)C1C(=O)OC(C)[C@H](O)/C=C/C=C/C=C/C=C/C=C(\C)C(O)C(O)C(O)C[C@H](O)C[C@H](O)C[C@H](O)C[C@H](O)C[C@@H]1O` (some centres undefined): the result was inactive. The same measure, in the same setting: in the case of `CC1=CC2/C=C(\C)CCC(O)C3OC(C)(C)OC3CC(=O)OC23C(=O)NC(CC(C)C)C3C1C` (centres undefined) it was “inactive [at 27.7 µM]”; in that of `Cc1cc([C@@H]2CCCN2C)on1`, “inactive”. For `NNC(N)=O`, the result was inactive. Consider `COc1ccc2c(c1)C13CCCCC1C(C2)N(C)CC3` (centres undefined), for which the “activity, negative = inhibition” value is -18.4% (inactive). Turning to `Oc1ccc2c3c1O[C@H]1[C@@H](O)CC[C@@]4(O)[C@@H](C2)N(CC2CCC2)CC[C@]314`, the result was inactive.

With `CC(N)[C@H](O)c1ccc(O)c(O)c1` (some centres undefined), the outcome was inactive. For the compound `C=CCN1CCC23c4c5ccc(O)c4O[C@H]2C(=O)CC[C@@]3(O)C1C5` (some centres undefined), the “activity, negative = inhibition” value is -12.5% (inactive). As for `N#CCCN`, the result was inactive. For the compound `CC(=O)OCC1=C(C(=O)O)N2C(=O)[C@@H](NC(=O)CCC[C@@H](N)C(=O)O)[C@H]2SC1`, the “activity, negative = inhibition” value was -6.33% (inactive). On to `CCCC(=O)OC(C(Cl)(Cl)Cl)P(=O)(OC)OC` (centres undefined), for which the “outcome” value is “inactive [at 98.3 µM]”.

For the compound `COc1ccccc1CN[C@H]1C2CCN(CC2)[C@H]1C(c1ccccc1)c1ccccc1`, the “activity, negative = inhibition” value was -5.26% (inactive).

Turning to `CCC1C(C)=NN=C(c2ccc(OC)c(OC)c2)c2cc(OC)c(OC)cc21` (centres undefined), the “activity, negative = inhibition” value was -15.1% (inactive). On the same count and under the same terms, in the case of `Nc1ccc(CCN2CCN(c3cccc(C(F)(F)F)c3)CC2)cc1` it was -24.1% (inactive); in that of `O=[N+]([O-])c1cc(I)c(O)c(I)c1`, -29.1% (inactive). As for `ClC1C(Cl)C(Cl)C(Cl)C(Cl)C1Cl` (centres undefined), the outcome was inactive. With `O=[N+]([O-])c1ccc2nc(N3CCNCC3)ccc2c1`, the “activity, negative = inhibition” value is 4.21% (inactive).

For `CC(C)(O)[C@H]1O[C@H]2CC[C@@]3(C)[C@@](O)(CC[C@H]4Cc5c([nH]c6ccccc56)[C@@]43C)C2=CC1=O`, the “activity, negative = inhibition” value is -21.2% [at 27.7 µM] (inactive).

On to `CCCCCCC(=O)O[C@H]1CC[C@H]2[C@@H]3CC[C@H]4CC(=O)C=C(C)[C@]4(C)[C@H]3CC[C@]12C`, for which the “activity, negative = inhibition” value was -47.7% (inactive). Take `O=C1/C(=C/c2ccccc2)C[C@@]2(O)[C@H]3Cc4ccc(O)c5c4[C@@]2(CCN3CC2CC2)[C@H]1O5`: the “activity, negative = inhibition” value is -5.34% (inactive). For `C[C@]12CC[C@H](OS(=O)(=O)O)CC1=CC[C@@H]1[C@@H]2CC[C@]2(C)C(=O)CC[C@@H]12`, the “activity, negative = inhibition” value is -19.6% (inactive). Consider `c1ccc2sc(SNC3CCCCC3)nc2c1`, for which the Potency was 28.2 µM (active). In the case of `CC12NC(Cc3ccccc31)c1ccccc12` (centres undefined), the “activity, negative = inhibition” value is -18.2% (inactive).

Regarding `C[C@@H](CO)NC(=O)[C@@H]1C=C2c3cccc4[nH]cc(c34)C[C@H]2N(C)C1`, the “activity, negative = inhibition” value is -22.8% (inactive).

Turning to `CCNC1(c2cccs2)CCCCC1=O` (centres undefined), the result was inactive.

Consider `CCCCCCCCCC(=O)O[C@H]1CC[C@H]2[C@@H]3CCC4=CC(=O)CC[C@]4(C)[C@H]3CC[C@]12C`, for which the result was inactive.

For the compound `N=C(N)c1ccc(CS(=O)(=O)F)cc1`, the result was inactive.

Turning to `O=C(OCCN1CCCCC1)C(O)(c1ccccc1)c1ccccc1`, the “activity, negative = inhibition” value is -3.48% (inactive).
